Data on 19 compounds can be found in PubChem BioAssay.

Assay [1] is described as follows: reduced viability of SK-BR-3 breast cancer cells – cell-based, 24 h, human, pilot screen (AID 572;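 active means viability at or below 10% of carrier control in both of two separate runs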;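 further: compound exposure lasted between 18 and 24 h rather than exactly 24 h; 100% = carrier-treated control wells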). The conditions noted are these: SK-BR-3 viability, CellTiter-Glo luminescence, at 10 µM, stronger effect = lower value. On the technique in general: ATP-based viability assays read luminescence as a measure of living cells.
The nature of assay [2]: H69AR cell proliferation blockers – human, duplicate replicates, primary screen (AID 580;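 active means viability at or under a set limit in both replicates, limit being median viability minus 3 SD, cut at about 48% in these data, passing the limit was not always enough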;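 further: 100% = mean luminescence of untreated wells and 0% = no signal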). Particulars: H69AR lung tumor cells viability, ATP luminescence, 72 h; at 10 µM; stronger effect = lower value.
The nature of assay [3]: MRP1 drug-resistance reversers in H69AR cells – cell-based, doxorubicin co-treatment, pilot screen (AID 601). Particulars: CellTiter-Glo, 72 h, at 10 µM; for differential viability (reversal): stronger effect = higher value.
The nature of assay [4]: yeast transport mutant growth inhibition pilot in 384-well plates, post-Golgi transport modulator project (AID 636; in the data active means inhibition above about 31%). Particulars: absorbance 615 nm, about 18 h, stronger effect = higher value.
Assay [5] in a line: growth suppression of yeast trafficking mutant, preliminary HTS, modulators of trafficking downstream of Golgi apparatus project, 1536-format plate, OD 615 nm (AID 637; in the data active means inhibition above about 30%). Particulars: yeast transport mutant growth, absorbance 615 nm, 18 h; stronger effect = higher value.
Where [6] appears, read: H69AR cells + 2 uM doxorubicin, measured here: viability with 2 uM doxorubicin, stronger effect = lower value.
Where [7] appears, read: H69AR cells, compound alone cytotoxicity.

Structures are written as SMILES. The source made the active and inactive calls.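 How the source made its calls, unless noted: active means viability loss from added drug above about 55%, and viability with drug at most 40%, in both replicates (limit read from the data, passing the limit was not always enough); inconclusive means both conditions met in only one replicate; inactive means neither replicate meets both conditions.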

As for `Oc1cccc(Nc2nc(NCC3CCCO3)c3ccccc3n2)c1` (stereo unspecified), the viability in assay [1] is 73% (inactive); in assay [2] it was 22.1% (active); in assay [3] (setting [6]), 41.4%; in assay [3] (setting [7]) it was 22.1%. For the same compound, the differential viability (reversal) in assay [3] (H69AR cells + 2 uM doxorubicin) was -19.3% (inactive). Also, the figures for the inhibition in assay [4] and in assay [5] were -5% (inactive) and 3.17% (inactive), respectively.
Take `O=S(=O)(c1cccc2cnccc12)N1CCCNCC1`: the viability in assay [1] is 140% (inactive); in assay [2] it was 97.4% (inactive); in assay [3] (setting [6]), 95.5%; in assay [3] (setting [7]), 97.4%. The differential viability (reversal) in assay [3] (H69AR cells + 2 uM doxorubicin) is 1.83% (inactive). The results for the inhibition in assay [4] and in assay [5] were -2.08% (inactive) and 4.5% (inactive), respectively.
Turning to `Clc1ccc(C2=Nn3c(nnc3-c3n[nH]c4c3CCC4)SC2)cc1Cl`, the viability in assay [1] is 102% (inactive); in assay [2], 9% (active); in assay [3] (setting [6]), 21.1%; in assay [3] (setting [7]), 9%. Moreover, the differential viability (reversal) in assay [3] (H69AR cells + 2 uM doxorubicin) is -12.1% (inactive). Moreover, the values for the inhibition in assay [4] and in assay [5] were -6.58% (inactive) and 6.77% (inactive), respectively.
For `CCc1oc2ccccc2c1C(=O)c1cc(Br)c(O)c(Br)c1`, the viability in assay [1] is 95% (inactive); in assay [2] it was 79% (inactive); in assay [3] (setting [6]) it was 102%; in assay [3] (setting [7]) it was 79%. For the same compound, the differential viability (reversal) in assay [3] (H69AR cells + 2 uM doxorubicin) is -23.2% (inactive). Moreover, the inhibition is -0.52% (inactive) in assay [4] and 54.7% (active) in assay [5].
In the case of `C=C(CC)C(=O)c1ccc(OCC(=O)O)c(Cl)c1Cl`, the viability was 86% (inactive) in assay [1], 48.5% in assay [3] (setting [6]) and 49.4% in assay [3] (setting [7]). Further, in assay [3] (H69AR cells + 2 uM doxorubicin), the differential viability (reversal) is 0.86% (inactive). In addition, the inhibition was -2.47% (inactive) in assay [4] and -0.5% (inactive) in assay [5].
Consider `Fc1ccc(C(c2ccc(F)cc2)N2CCN(C/C=C/c3ccccc3)CC2)cc1`, for which the viability in assay [1] is 89% (inactive); in assay [2], 76.7% (inactive); in assay [3] (setting [6]), 82.3%; in assay [3] (setting [7]), 76.7%. Further, the differential viability (reversal) in assay [3] (H69AR cells + 2 uM doxorubicin) was -5.65% (inactive). The figures for the inhibition in assay [4] and in assay [5] were 3.38% (inactive) and -1.17% (inactive), respectively.
With `CCCCn1c(SCc2ccc(Cl)cc2)nc2c1c(=O)[nH]c(=O)n2C`, the viability in assay [1] was 80% (inactive); in assay [2], 76.7% (inactive); in assay [3] (setting [6]), 70.7%; in assay [3] (setting [7]) it was 76.7%. Besides, the differential viability (reversal) in assay [3] (H69AR cells + 2 uM doxorubicin) is 6.03% (inactive). The inhibition was -4% (inactive) in assay [4] and 0.73% (inactive) in assay [5].
In the case of `Cc1ccc(Cl)cc1N1CCN(C(=O)c2cn(C)c(=O)c3c2c2ccccc2n3C)CC1`, the viability in assay [1] was 94% (inactive); in assay [2], 3.07% (active); in assay [3] (setting [6]), 31.8%; in assay [3] (setting [7]) it was 3.07%. Besides, the differential viability (reversal) in assay [3] (H69AR cells + 2 uM doxorubicin) is -28.7% (inactive). The values for the inhibition in assay [4] and in assay [5] were -1.73% (inactive) and 4.73% (inactive), respectively.
As for `O=C(NC1CC1)c1cccc(Nc2ccc(-c3ccc4c(c3)OCCO4)nn2)c1`, the viability in assay [1] is 76% (inactive); in assay [3] (setting [6]) it was 61.2%; in assay [3] (setting [7]), 49.1%. Also, the differential viability (reversal) in assay [3] (H69AR cells + 2 uM doxorubicin) was -12% (inactive). The inhibition in assay [4] is -0.81% (inactive); in assay [5], -5.82% (inactive).
As for `CN1CCN(C2=Nc3cc(Cl)ccc3Nc3ccccc32)CC1`, the viability was 94% (inactive) in assay [1], 68% (inactive) in assay [2], 51% in assay [3] (setting [6]) and 68% in assay [3] (setting [7]). Also, the differential viability (reversal) in assay [3] (H69AR cells + 2 uM doxorubicin) is 17% (inactive). For the same compound, the inhibition in assay [4] is 1.82% (inactive); in assay [5], 3.67% (inactive).
In the case of `O=C(O)c1ccc2c3c(ncnc13)-c1ccccc1C2=O`, the viability is 60.5% (inactive) in assay [1], 80.3% (inactive) in assay [2], 99.8% in assay [3] (setting [6]) and 80.3% in assay [3] (setting [7]). Moreover, in assay [3] (H69AR cells + 2 uM doxorubicin), the differential viability (reversal) was -19.5% (inactive). The inhibition is 5.51% (inactive) in assay [4] and 1.67% (inactive) in assay [5].
Take `CC(=O)Nc1ccccc1OCC(=O)c1cc(C)n(Cc2cccs2)c1C`: the viability in assay [1] is 92% (inactive); in assay [2] it was 85.8% (inactive); in assay [3] (setting [6]) it was 90.2%; in assay [3] (setting [7]), 85.8%. For the same compound, the differential viability (reversal) in assay [3] (H69AR cells + 2 uM doxorubicin) is -4.4% (inactive). Besides, the inhibition in assay [4] is -3.01% (inactive); in assay [5], -3.45% (inactive).
Turning to `O=C(Nc1ccc2nn(-c3ccccc3)nc2c1)c1ccc(Br)o1`, the viability is 67.5% (inactive) in assay [1], 9.49% (active) in assay [2], 9.78% in assay [3] (setting [6]) and 9.49% in assay [3] (setting [7]). Also, in assay [3] (H69AR cells + 2 uM doxorubicin), the differential viability (reversal) is -0.29% (inactive). For the same compound, the inhibition was -7.43% (inactive) in assay [4] and -10.3% (inactive) in assay [5].
Consider `Oc1ccc(/C=C/c2cc(O)cc(O)c2)cc1`, for which the viability in assay [1] is 115% (inactive); in assay [2] it was 76.9% (inactive); in assay [3] (setting [6]), 88.6%; in assay [3] (setting [7]), 76.9%. Besides, in assay [3] (H69AR cells + 2 uM doxorubicin), the differential viability (reversal) is -11.7% (inactive). For the same compound, the inhibition in assay [4] is 0.13% (inactive); in assay [5] it was -5.17% (inactive).
As to `Cc1cc(C)c2ccc(N)nc2c1O`, the viability in assay [1] was 87.5% (inactive); in assay [2], 21.4% (active); in assay [3] (setting [6]), 28.9%; in assay [3] (setting [7]), 21.4%. Further, the differential viability (reversal) in assay [3] (H69AR cells + 2 uM doxorubicin) was -7.52% (inactive). Moreover, the results for the inhibition in assay [4] and in assay [5] were -1.43% (inactive) and -1.48% (inactive), respectively.
`COC(=O)c1ccccc1NC(=O)Cn1c(-c2nonc2N)nc2ccccc21`: the viability is 70.5% (inactive) in assay [1], 15.7% (active) in assay [2], 26.1% in assay [3] (setting [6]) and 15.7% in assay [3] (setting [7]). For the same compound, the differential viability (reversal) in assay [3] (H69AR cells + 2 uM doxorubicin) was -10.4% (inactive). Moreover, the inhibition in assay [4] was 1.07% (inactive); in assay [5] it was -4.84% (inactive).
As for `COc1ccccc1NC(=O)c1oc2ccccc2c1NC(=O)c1cc(OC)c(OC)c(OC)c1`, the viability in assay [1] is 56.5% (inactive); in assay [2], 16.9% (active); in assay [3] (setting [6]) it was 35.3%; in assay [3] (setting [7]), 16.9%. Besides, the differential viability (reversal) in assay [3] (H69AR cells + 2 uM doxorubicin) was -18.4% (inactive). Further, the inhibition was -3.33% (inactive) in assay [4] and -2.1% (inactive) in assay [5].
With `COc1cc2c(C#N)c(N3CCN(c4ccccc4OC)CC3)nc(N)c2c(N)n1`, the viability in assay [1] is 110% (inactive); in assay [2], 67.8% (inactive); in assay [3] (setting [6]), 63.3%; in assay [3] (setting [7]) it was 67.8%. For the same compound, the differential viability (reversal) in assay [3] (H69AR cells + 2 uM doxorubicin) is 4.45% (inactive). Also, the inhibition in assay [4] was -0.26% (inactive); in assay [5], 5.9% (inactive).
For `COc1ccc(Br)cc1-c1noc(-c2ccccc2)n1`, the viability is 99% (inactive) in assay [1], 78.5% (inactive) in assay [2], 79.1% in assay [3] (setting [6]) and 78.5% in assay [3] (setting [7]). Moreover, in assay [3] (H69AR cells + 2 uM doxorubicin), the differential viability (reversal) was -0.585% (inactive). Besides, the inhibition was -3.87% (inactive) in assay [4] and -4.36% (inactive) in assay [5].

As usually defined, the viability is a read-out of living cells in per cent, often relative to untreated cells. Usually inhibition stands for the change of the read-out against control, counted positive when it falls.
